Experimental data taken from PubChem BioAssay (NCI).
This is part of a sample that, as a whole, favours compounds with a hit. Of some 83,000 tested, about 20% had one in any assay.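 Results are percent growth after 48 hours of single-concentration exposure. 100 means growth as in untreated cells, lower positive values show inhibition; negative values down to -100 show cell death.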 Calls of active or inactive are those of the source. How the source made its calls: active means growth percent below 10; inactive means the rest.

What follows are molecules tested on IGROV1 ovarian (assay: NCI-60 one-dose screen, 48 h (100 = growth as untreated, 0 = no growth, -100 = all killed)). Settings: 10 µM unless noted.

Structure (SMILES) | growth
O=S(=O)(c1ccccc1)N1CCCN(c2nc(-c3ccccc3)nc3nc(-c4ccccc4)oc23)CC1 | 100% (inactive)
Clc1ccc(-c2cn3ccsc3n2)c(Cl)c1Cl | 77.2% (inactive)
O=C(CN1C(=O)/C(=C/c2ccco2)SC1=S)NCCc1c[nH]c2ccc(F)cc12 | 104% (inactive)
COc1cc(C2C3=C(COC3=O)N(CCO)c3cc4c(cc32)OCCO4)cc(OC)c1OC (stereo not given) | 4.17% (active)
N/C(=N\c1nc2ccccc2s1)NC(=NC1CCCCC1)NC1CCCCC1 | 14.4% (inactive)
CC(O)c1ncc(/C=C2\SC(=S)N(Cc3ccccc3)C2=O)s1 (stereo not given) | 100% (inactive)
COc1ccc2nc3ccccc3c(NCc3ccc(F)cc3)c2c1 | 8.15% (active)
COc1cc(-c2cc(-c3ccc(Nc4ncnc5cc(Cl)ccc45)cc3)nc(N3CCN(C)CC3)n2)cc(OC)c1OC | 81.3% (inactive)
O=C(Nc1cccnc1Nc1ccc(Cl)cc1)c1cn(Cc2ccc(F)cc2)nn1 | 107% (inactive)
N#Cc1c(NC(=O)c2cccs2)[n+]([O-])c2ccc(Cl)cc2[n+]1[O-] | -19.9% (active)
CCOC(=O)/C=C/c1c(C)[nH]c(=O)[nH]c1=O | 112% (inactive)
COc1ccc(C2C3=C(COC3=O)N(CCO)c3cc4c(cc32)OCCO4)cc1OC (stereo not given) | 37.1% (inactive)
CN1CCN(c2ccc3c(c2)nc(NNC(=O)c2cnccn2)c2cccn23)CC1 | 15.6% (inactive)
C=CCOC(=O)C1=C(C)NC(=O)NC1c1c(Cl)n(C)c2ccccc12 (stereo not given) | 107% (inactive)
COc1ccc(Cl)cc1Nc1nc(C(F)(F)F)ccc1C(=O)N/N=C/c1ccccc1Cl | 4.17% (active)
N#Cc1c(-c2ccccc2)nc2c(c(-c3ccccc3)nn2-c2ccccc2)c1-c1ccc(N2CCOCC2)cc1 | 87.7% (inactive)
O=C(CCCCCCCCC(=O)N/N=C\c1cc(Cl)ccc1O)N/N=C\c1cc(Cl)ccc1O | 30.2% (inactive)
CC12CCC(/C(=C/NNc3ccc([N+](=O)[O-])cc3[N+](=O)[O-])C1=O)C2(C)C (stereo not given) | 68.6% (inactive)
Nc1ccc([N+](=O)[O-])cc1N=C/C=C/c1ccccc1 | 64.8% (inactive)
CC1CN=C(c2cccc(-c3ccc(-c4ccccc4)o3)c2)N1 (stereo not given) | 31% (inactive)

Structure (SMILES) | growth
CCCCc1oc2ccccc2c1C(=O)c1ccc(O)cc1 | 79.6% (inactive)
Cc1cc2oc(=O)cc(CP(=O)(O)O)c2cc1O | 91.6% (inactive)
CCOC(=O)C1=C(C)N=C2SC=C(c3ccccc3)N2[C@H]1c1cn[nH]c1-c1ccc(Cl)cc1 | -24.4% (active)
CCN1C(=S)N(CC)C2C1NC(=S)N2/N=C/C=C/c1ccccc1OC (stereo not given) | 19.5% (inactive)
CC(=O)N/C(=C1/OC(C(O)C(O)C(O)CO)CN1C)[P+](c1ccccc1)(c1ccccc1)c1ccccc1 (stereo not given) | 101% (inactive)
CCn1cc(C(=O)N/N=C/c2ccc(Br)cc2)c(=O)c2cc(F)c(N3CCNC(C)C3)c(F)c21 (stereo not given) | 71.3% (inactive)
CCNc1nc(-c2ccc(F)cc2)c(C#N)c(=O)n1C | 54.1% (inactive)
C(/C=C/c1ccccc1)=Nc1ccc(CCc2ccc(N=C/C=C/c3ccccc3)cc2)cc1 | 85.8% (inactive)
O=C(N/N=C/c1ccc([N+](=O)[O-])cc1)c1ccc2nc(-c3ccc(Cl)cc3)[nH]c2c1 | 19.1% (inactive)
Fc1ccc(CNc2c3ccccc3nc3ccccc23)cc1 | 21.9% (inactive)
O=C(CSc1nnc2sc(Nc3cccc(Cl)c3)nn12)c1ccc(F)cc1 | 101% (inactive)
Cn1c(=O)c2c(nc(NC3=NS(=O)(=O)c4ccccc43)n2Cc2ccccc2)n(C)c1=O | 95.5% (inactive)
O=c1nc(Nc2nc3ccccc3s2)[nH]c(=O)c2ccccc12 | 100% (inactive)
c1ccc2cc(Cn3c[n+](Cc4ccc5ccccc5c4)c4ccccc43)ccc2c1 | -42.4% (active)
Cc1[nH]c(/C=C/C(=O)c2ccc(C(F)(F)F)c(F)c2)c(C)c1C(=O)NCC(C)C | 107% (inactive)
O=C(Nc1cccc(NC(=O)C2CCCCC2)c1)c1ccccn1 | 98.7% (inactive)
CCOC(=O)c1c2c(n3ccccc13)C(=O)c1ncccc1C2=O | 31.8% (inactive)
COc1ccc(C(c2cc(OC)c(OC)c(OC)c2)N2CCN(Cc3ccccc3)CC2)cc1 (stereo not given) | 63% (inactive)
CN(C)c1ccc(/C=C2/C=C(c3ccccc3)OC2=O)cc1 | 74.7% (inactive)
C#CC#CC#CC#CC#CC#CC#CC#CCC1OCC(COC(=O)O[C@@H](C(=O)O[C@H]2C[C@@]3(O)[C@@H](OC(=O)c4ccccc4)[C@@H]4[C@]5(OC(C)=O)CO[C@@H]5C[C@H](O)[C@@]4(C)C(=O)[C@H](OC(C)=O)C(=C2C)C3(C)C)[C@@H](NC(=O)c2ccccc2)c2ccccc2)O1 (stereo not given in full) | 22.2% (inactive)

Each molecule was assayed on OVCAR-3 ovarian in the same assay as above. Settings: 10 µM unless noted.

Structure (SMILES) | growth
O=S(=O)(c1ccccc1)N1CCCN(c2nc(-c3ccccc3)nc3nc(-c4ccccc4)oc23)CC1 | 117% (inactive)
Clc1ccc(-c2cn3ccsc3n2)c(Cl)c1Cl | 93.3% (inactive)
O=C(CN1C(=O)/C(=C/c2ccco2)SC1=S)NCCc1c[nH]c2ccc(F)cc12 | 110% (inactive)
COc1cc(C2C3=C(COC3=O)N(CCO)c3cc4c(cc32)OCCO4)cc(OC)c1OC (stereo not given) | -55.6% (active)
N/C(=N\c1nc2ccccc2s1)NC(=NC1CCCCC1)NC1CCCCC1 | 57.6% (inactive)
CC(O)c1ncc(/C=C2\SC(=S)N(Cc3ccccc3)C2=O)s1 (stereo not given) | 97.2% (inactive)
COc1ccc2nc3ccccc3c(NCc3ccc(F)cc3)c2c1 | 31.2% (inactive)
COc1cc(-c2cc(-c3ccc(Nc4ncnc5cc(Cl)ccc45)cc3)nc(N3CCN(C)CC3)n2)cc(OC)c1OC | 105% (inactive)
O=C(Nc1cccnc1Nc1ccc(Cl)cc1)c1cn(Cc2ccc(F)cc2)nn1 | 107% (inactive)
N#Cc1c(NC(=O)c2cccs2)[n+]([O-])c2ccc(Cl)cc2[n+]1[O-] | 81.5% (inactive)
CCOC(=O)/C=C/c1c(C)[nH]c(=O)[nH]c1=O | 118% (inactive)
COc1ccc(C2C3=C(COC3=O)N(CCO)c3cc4c(cc32)OCCO4)cc1OC (stereo not given) | -37% (active)
CN1CCN(c2ccc3c(c2)nc(NNC(=O)c2cnccn2)c2cccn23)CC1 | 13.9% (inactive)
C=CCOC(=O)C1=C(C)NC(=O)NC1c1c(Cl)n(C)c2ccccc12 (stereo not given) | 104% (inactive)
COc1ccc(Cl)cc1Nc1nc(C(F)(F)F)ccc1C(=O)N/N=C/c1ccccc1Cl | 1.6% (active)
N#Cc1c(-c2ccccc2)nc2c(c(-c3ccccc3)nn2-c2ccccc2)c1-c1ccc(N2CCOCC2)cc1 | 96% (inactive)
O=C(CCCCCCCCC(=O)N/N=C\c1cc(Cl)ccc1O)N/N=C\c1cc(Cl)ccc1O | 31.4% (inactive)
CC12CCC(/C(=C/NNc3ccc([N+](=O)[O-])cc3[N+](=O)[O-])C1=O)C2(C)C (stereo not given) | 87.4% (inactive)
Nc1ccc([N+](=O)[O-])cc1N=C/C=C/c1ccccc1 | 84.1% (inactive)
CC1CN=C(c2cccc(-c3ccc(-c4ccccc4)o3)c2)N1 (stereo not given) | 10.6% (inactive)

Structure (SMILES) | growth
CCCCc1oc2ccccc2c1C(=O)c1ccc(O)cc1 | 94.3% (inactive)
Cc1cc2oc(=O)cc(CP(=O)(O)O)c2cc1O | 102% (inactive)
CCOC(=O)C1=C(C)N=C2SC=C(c3ccccc3)N2[C@H]1c1cn[nH]c1-c1ccc(Cl)cc1 | 22.5% (inactive)
CCN1C(=S)N(CC)C2C1NC(=S)N2/N=C/C=C/c1ccccc1OC (stereo not given) | -48% (active)
CC(=O)N/C(=C1/OC(C(O)C(O)C(O)CO)CN1C)[P+](c1ccccc1)(c1ccccc1)c1ccccc1 (stereo not given) | 112% (inactive)
CCn1cc(C(=O)N/N=C/c2ccc(Br)cc2)c(=O)c2cc(F)c(N3CCNC(C)C3)c(F)c21 (stereo not given) | 52.9% (inactive)
CCNc1nc(-c2ccc(F)cc2)c(C#N)c(=O)n1C | 59.1% (inactive)
C(/C=C/c1ccccc1)=Nc1ccc(CCc2ccc(N=C/C=C/c3ccccc3)cc2)cc1 | 132% (inactive)
O=C(N/N=C/c1ccc([N+](=O)[O-])cc1)c1ccc2nc(-c3ccc(Cl)cc3)[nH]c2c1 | 11.3% (inactive)
Fc1ccc(CNc2c3ccccc3nc3ccccc23)cc1 | 38.7% (inactive)
O=C(CSc1nnc2sc(Nc3cccc(Cl)c3)nn12)c1ccc(F)cc1 | 106% (inactive)
Cn1c(=O)c2c(nc(NC3=NS(=O)(=O)c4ccccc43)n2Cc2ccccc2)n(C)c1=O | 110% (inactive)
O=c1nc(Nc2nc3ccccc3s2)[nH]c(=O)c2ccccc12 | 109% (inactive)
c1ccc2cc(Cn3c[n+](Cc4ccc5ccccc5c4)c4ccccc43)ccc2c1 | -50.8% (active)
Cc1[nH]c(/C=C/C(=O)c2ccc(C(F)(F)F)c(F)c2)c(C)c1C(=O)NCC(C)C | 112% (inactive)
O=C(Nc1cccc(NC(=O)C2CCCCC2)c1)c1ccccn1 | 104% (inactive)
CCOC(=O)c1c2c(n3ccccc13)C(=O)c1ncccc1C2=O | -19.8% (active)
COc1ccc(C(c2cc(OC)c(OC)c(OC)c2)N2CCN(Cc3ccccc3)CC2)cc1 (stereo not given) | 69% (inactive)
CN(C)c1ccc(/C=C2/C=C(c3ccccc3)OC2=O)cc1 | 73.7% (inactive)
C#CC#CC#CC#CC#CC#CC#CC#CCC1OCC(COC(=O)O[C@@H](C(=O)O[C@H]2C[C@@]3(O)[C@@H](OC(=O)c4ccccc4)[C@@H]4[C@]5(OC(C)=O)CO[C@@H]5C[C@H](O)[C@@]4(C)C(=O)[C@H](OC(C)=O)C(=C2C)C3(C)C)[C@@H](NC(=O)c2ccccc2)c2ccccc2)O1 (stereo not given in full) | 4.93% (active)
